# Assay results published in article PMC7826789 (International Journal of Molecular Sciences, 2021).
# Legend:
# Settings in all cases: Compound Concentration (nM):1000
# CSNK2A2 = system: CSNK2A2
# CTK = system: T1, CTK
# T1 construct: gene MATK
# DAPK1 = system: DAPK1
# DAPK2 = system: DAPK2
# DAPK3 = system: DAPK3
# DCAMKL1 = system: T2, DCAMKL1
# T2 construct: gene DCLK1
# DCAMKL2 = system: T3, DCAMKL2
# T3 construct: gene DCLK2
# DCAMKL3 = system: T4, DCAMKL3
# T4 construct: gene DCLK3
# DDR1 = system: DDR1
# DDR2 = system: DDR2
# DLK = system: T5, DLK
# T5 construct: gene MAP3K12
# DMPK2 = system: T6, DMPK2
# T6 construct: gene CDC42BPG
# DMPK = system: DMPK
# DRAK1 = system: T7, DRAK1
# T7 construct: gene STK17A
# DRAK2 = system: T8, DRAK2
# T8 construct: gene STK17B
# DYRK1A = system: DYRK1A
# DYRK1B = system: DYRK1B
# DYRK2 = system: DYRK2
# EGFR(E746-A750del) = system: EGFR(E746-A750del)
# EGFR(G719C) = system: EGFR(G719C)
# 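Also: KINOMEscan scanMAX binding as percent activity remaining versus control; lower means stronger binding.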
SMILES,Percent Control (CSNK2A2) [%],Percent Control (CTK) [%],Percent Control (DAPK1) [%],Percent Control (DAPK2) [%],Percent Control (DAPK3) [%],Percent Control (DCAMKL1) [%],Percent Control (DCAMKL2) [%],Percent Control (DCAMKL3) [%],Percent Control (DDR1) [%],Percent Control (DDR2) [%],Percent Control (DLK) [%],Percent Control (DMPK2) [%],Percent Control (DMPK) [%],Percent Control (DRAK1) [%],Percent Control (DRAK2) [%],Percent Control (DYRK1A) [%],Percent Control (DYRK1B) [%],Percent Control (DYRK2) [%],Percent Control (EGFR(E746-A750del)) [%],Percent Control (EGFR(G719C)) [%]
CC1=C(C(=O)Nc2ccc3[nH]ncc3c2)C(c2ccc3ccccc3c2)CC(=O)N1 (stereo not shown) [GSK270822A],80,54,95,100,100,90,74,94,79,90,68,94,100,95,84,92,83,66,100,53
Cl.O=C(Nc1ccc(Oc2ccc3[nH]c(NC(=O)c4ccccc4)nc3c2)cc1)Nc1cc(C(F)(F)F)ccc1F [GW709042A],72,100,100,100,100,92,96,100,0,16,77,86,100,100,100,100,100,97,94,71
NS(=O)(=O)c1ccc(N/N=C2\C(=O)Nc3ccc(C(=O)NCCc4c[nH]cn4)cc32)cc1 [GW300660X],1.4,100,44,100,15,65,100,100,100,100,100,100,100,3.8,12,50,100,11,100,100
Cl.c1ccc(Cc2nc3ccc(Nc4ncnc5ccccc45)cc3[nH]2)cc1 [GR269666A],100,100,100,99,96,90,100,100,100,100,83,100,100,68,100,100,100,73,70,0
NS(=O)(=O)c1ccc(N/N=C2\C(=O)Nc3ccc(Cl)cc32)cc1 [GW280670X],54,100,100,100,100,94,100,100,100,100,96,100,100,100,100,100,100,93,100,100
C/C(Nc1ccc(S(N)(=O)=O)cc1)=C1/C(=O)Nc2ccccc21 [GW335962X],21,84,94,93,96,80,80,100,95,100,73,97,99,100,97,77,93,46,100,91
Cc1cc(O)cc(C)c1/C=C/c1cncc(C(N)=O)c1 [GW435821X],78,98,100,100,100,87,100,100,40,74,90,100,100,100,100,93,100,75,69,89
O=C(Nc1n[nH]c2nc(-c3ccc(O)cc3)c(Br)cc12)C1CC1 [SB-725317],85,100,55,34,34,89,100,3.5,98,100,100,100,23,100,95,24,7.4,6.6,91,100
CCn1c(-c2nonc2N)nc2c(C#CC(C)(C)O)nc(OCCNC)cc21.Cl [GSK949675],97,100,100,100,100,100,100,66,100,100,86,100,100,100,100,70,100,87,97,100
C[C@@H](Oc1cc(-n2cnc3ccc(OC4CCN(C)CC4)cc32)sc1C(N)=O)c1ccccc1Cl [GSK579289A],8.4,100,29,49,28,70,83,89,92,90,78,100,80,100,93,100,100,49,92,81
COc1cc(C)c(N(C)C(=O)CN(C)C)cc1Nc1nc(Nc2cccc(F)c2C(N)=O)c2cc[nH]c2n1 [GSK2219385],81,100,85,73,71,78,100,100,78,100,80,99,84,88,83,60,100,100,100,98
COC(=O)Nc1nc2ccc(Oc3ccc(NC(=O)Nc4cc(C(F)(F)F)ccc4F)cc3)cc2s1.Cl [GW693917A],68,91,95,100,100,95,86,100,0,5.8,64,73,100,100,99,82,100,62,88,98
COc1ccc(COc2ccc(Cc3cnc(N)nc3N)cc2OC)cc1 [GW632580X],70,94,94,91,91,94,78,100,78,100,97,100,100,100,100,88,100,81,100,85
COc1ccc2[nH]c3c4[nH]c5ccc(OC)cc5c4c4c(c3c2c1)C(=O)NC4=O [GW296115X],56,93,22,4.9,4.8,90,90,19,77,72,77,84,56,0.4,2.2,48,79,50,20,64
COc1cc(/C=N/Nc2ncnc3[nH]ncc23)ccc1O [GW578748X],7.7,97,78,75,48,68,100,68,100,100,71,100,100,7,9.9,12,69,2.5,90,52
Cl.O=C(O[C@H]1CN[C@H](C#Cc2cc3ncnc(Nc4ccc5c(cnn5Cc5ccccc5)c4)c3s2)C1)N1CCOCC1 [GSK200398A],70,89,95,100,100,82,100,100,92,100,71,100,100,89,99,76,100,84,38,0.1
CCS(=O)(=O)c1ccc(OC)c(Nc2ncc(-c3cccc(OC)c3)o2)c1 [GW580509X],4.4,100,100,90,100,81,100,100,59,100,88,100,100,100,100,39,41,23,81,100
NS(=O)(=O)c1ccc(Nc2ncc(-c3ccccc3)o2)cc1 [GW572399X],53,100,100,100,100,83,100,100,100,100,81,100,100,85,100,92,81,57,98,100
Cl.O=C(Nc1ccc(Oc2ccc3[nH]c(NC(=O)c4ccco4)nc3c2)cc1)Nc1cc(C(F)(F)F)ccc1F [GW683134A],91,100,100,83,89,87,100,82,0,5.1,86,82,100,100,100,100,93,83,92,100
CN(C)CCNC(=O)Nc1ccc(N(C)c2ccnc(Nc3ccc(CS(C)(=O)=O)cc3)n2)cc1.Cl [GW830900A],62,86,94,100,100,89,100,100,73,17,67,91,100,100,100,100,100,85,92,96
